Measurements published in PubChem BioAssay AID1159580 (chemical genetic matrix, 2015).
In all, about 5,500 compounds went through this assay and about 2,000 (36%) were called active. About 18% were inconclusive and are not listed. Cut-off read from the data, not from the text of the source: active = normalized growth mostly below about 0.91 (no sharp cut-off); inconclusive = no clear call, values can overlap the other calls; inactive = mostly above about 0.92. The list shows a part of the results.

Experiment: chemical genetic growth profiling, strain panel (AID 1159580);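 note: tested at 20 µM; growth read once vehicle control cultures reached saturation at 30 °C; 1 = growth at the plate median or of vehicle wells; lower values mean less growth of the strain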
Conditions: growth OD

Measured: normalized growth

CC[C@@H]1[C@@H](O)N2C3C[C@H]1C1C(O)[C@]4(C[C@@H]12)c1ccccc1N(C)[C@@H]34 (some centres not stated)
inactive: S. cerevisiae deletion strains, locus YJR075W, strain HOC1, stronger effect = lower value 0.986 | S. cerevisiae deletion strains, locus YKL009W, strain mrt4, stronger effect = lower value 1.02 | S. cerevisiae deletion strains, locus YKL068W, stronger effect = lower value 0.987 | S. cerevisiae deletion strains, locus YKL085W, strain MDH1 (second series), stronger effect = lower value 0.997 | S. cerevisiae deletion strains, locus YKL085W, strain MDH1, stronger effect = lower value 0.997 | S. cerevisiae deletion strains, locus YKL160W, strain elf1, stronger effect = lower value 1 | S. cerevisiae deletion strains, locus YKL190W, strain CNB1, stronger effect = lower value 0.989 | S. cerevisiae deletion strains, locus YKR001C, strain vps1, stronger effect = lower value 0.965 | S. cerevisiae deletion strains, locus YKR026C, strain gcn3, stronger effect = lower value 1.02 | S. cerevisiae deletion strains, locus YKR091W, strain srl3, stronger effect = lower value 1.03 | S. cerevisiae deletion strains, locus YLL001W, strain dnm1, stronger effect = lower value 1.02 | S. cerevisiae deletion strains, locus YLL026W, stronger effect = lower value 1 | S. cerevisiae deletion strains, locus YLL041C, strain sdh2, stronger effect = lower value 1.05 | S. cerevisiae deletion strains, locus YLR027C, strain aat2, stronger effect = lower value 1.02 | S. cerevisiae deletion strains, locus YLR039C, strain RIC1, stronger effect = lower value 0.985 | S. cerevisiae deletion strains, locus YLR058C, strain SHM2, stronger effect = lower value 0.992 | S. cerevisiae deletion strains, locus YLR102C, strain apc9, stronger effect = lower value 0.973 | S. cerevisiae deletion strains, locus YLR113W, strain HOG1, stronger effect = lower value 0.996 | S. cerevisiae deletion strains, locus YLR221C, strain rsa3, stronger effect = lower value 1.01 | S. cerevisiae deletion strains, locus YLR258W, strain gsy2, stronger effect = lower value 1.03 | S. cerevisiae deletion strains, locus YLR262C, strain YPT6 (second series), stronger effect = lower value 1.01 | S. cerevisiae deletion strains, locus YLR262C, strain YPT6, stronger effect = lower value 0.984 | S. cerevisiae deletion strains, locus YLR268W, strain sec22, stronger effect = lower value 0.935 | S. cerevisiae deletion strains, locus YLR320W, strain mms22, stronger effect = lower value 1.01 | S. cerevisiae deletion strains, locus YLR330W, strain CHS5, stronger effect = lower value 0.994 | S. cerevisiae deletion strains, locus YLR342W, strain FKS1 (second series), stronger effect = lower value 1.01 | S. cerevisiae deletion strains, locus YLR342W, strain FKS1, stronger effect = lower value 1.01 | S. cerevisiae deletion strains, locus YLR357W, strain rsc2, stronger effect = lower value 1.09 | S. cerevisiae deletion strains, locus YLR370C, strain arc18, stronger effect = lower value 1.03 | S. cerevisiae deletion strains, locus YLR371W, strain rom2, stronger effect = lower value 0.975 | S. cerevisiae deletion strains, locus YLR384C, strain iki3, stronger effect = lower value 1.03 | S. cerevisiae deletion strains, locus YLR418C, strain cdc73, stronger effect = lower value 0.961 | S. cerevisiae deletion strains, locus YML016C, strain PPZ1, stronger effect = lower value 0.992 | S. cerevisiae deletion strains, locus YML032C, strain rad52, stronger effect = lower value 0.954 | S. cerevisiae deletion strains, locus YML120C, strain ndi1, stronger effect = lower value 1.02 | S. cerevisiae deletion strains, locus YML124C, strain tub3, stronger effect = lower value 0.982 | S. cerevisiae deletion strains, locus YMR058W, strain fet3, stronger effect = lower value 1.01 | S. cerevisiae deletion strains, locus YMR078C, strain ctf18, stronger effect = lower value 0.958 | S. cerevisiae deletion strains, locus YMR125W, strain sto1, stronger effect = lower value 1.06 | S. cerevisiae deletion strains, locus YMR129W, stronger effect = lower value 1.01 | S. cerevisiae deletion strains, locus YMR205C, strain PFK2, stronger effect = lower value 1.03 | S. cerevisiae deletion strains, locus YMR223W, strain ubp8, stronger effect = lower value 0.996 | S. cerevisiae deletion strains, locus YMR231W, strain pep5, stronger effect = lower value 1.03 | S. cerevisiae deletion strains, locus YMR263W, strain SAP30, stronger effect = lower value 1 | S. cerevisiae deletion strains, locus YMR307W, strain GAS1, stronger effect = lower value 0.974 | S. cerevisiae deletion strains, locus YNL067W, strain RPL9B, stronger effect = lower value 0.981 | S. cerevisiae deletion strains, locus YNL071W, strain lat1, stronger effect = lower value 1.03 | S. cerevisiae deletion strains, locus YNL128W, strain TEP1, stronger effect = lower value 0.991 | S. cerevisiae deletion strains, locus YNL153C, strain GIM3, stronger effect = lower value 0.992 | S. cerevisiae deletion strains, locus YNL183C, strain NPR1, stronger effect = lower value 0.917 | S. cerevisiae deletion strains, locus YNL209W, strain ssb2, stronger effect = lower value 1.04 | S. cerevisiae deletion strains, locus YNL233W, strain BNI4, stronger effect = lower value 0.977 | S. cerevisiae deletion strains, locus YNL248C, strain rpa49, stronger effect = lower value 1.01 | S. cerevisiae deletion strains, locus YNL250W, strain rad50, stronger effect = lower value 0.981 | S. cerevisiae deletion strains, locus YNL271C, strain bni1, stronger effect = lower value 0.973 | S. cerevisiae deletion strains, locus YNL298W, strain CLA4, stronger effect = lower value 0.968 | S. cerevisiae deletion strains, locus YNL307C, strain MCK1, stronger effect = lower value 0.99 | S. cerevisiae deletion strains, locus YNL322C, strain KRE1 (second series), stronger effect = lower value 1.05 | S. cerevisiae deletion strains, locus YNL322C, strain KRE1, stronger effect = lower value 0.998 | S. cerevisiae deletion strains, locus YNR049C, strain mso1, stronger effect = lower value 1.03 | S. cerevisiae deletion strains, locus YNR052C, strain pop2, stronger effect = lower value 0.982 | S. cerevisiae deletion strains, locus YOL006C, strain TOP1, stronger effect = lower value 0.921 | S. cerevisiae deletion strains, locus YOL012C, strain htz1 0.945 | S. cerevisiae deletion strains, locus YOL147C, strain pex11, stronger effect = lower value 0.974 | S. cerevisiae deletion strains, locus YOR001W, strain rrp6, stronger effect = lower value 1.02 | S. cerevisiae deletion strains, locus YOR061W, strain CKA2, stronger effect = lower value 0.97 | S. cerevisiae deletion strains, locus YOR069W, strain VPS5, stronger effect = lower value 0.995 | S. cerevisiae deletion strains, locus YOR070C, strain gyp1, stronger effect = lower value 1.03 | S. cerevisiae deletion strains, locus YOR080W, strain dia2, stronger effect = lower value 1.04 | S. cerevisiae deletion strains, locus YOR083W, strain WHI5, stronger effect = lower value 0.979 | S. cerevisiae deletion strains, locus YOR106W, strain vam3, stronger effect = lower value 1.04 | S. cerevisiae deletion strains, locus YOR136W, strain idh2, stronger effect = lower value 0.98 | S. cerevisiae deletion strains, locus YOR144C, strain elg1, stronger effect = lower value 0.962 | S. cerevisiae deletion strains, locus YOR184W, strain ser1, stronger effect = lower value 0.97 | S. cerevisiae deletion strains, locus YOR231W, strain MKK1, stronger effect = lower value 1.01 | S. cerevisiae deletion strains, locus YOR265W, strain rbl2, stronger effect = lower value 1.03 | S. cerevisiae deletion strains, locus YOR270C, strain vph1, stronger effect = lower value 1.14 | S. cerevisiae deletion strains, locus YOR290C, strain snf2, stronger effect = lower value 1.02 | S. cerevisiae deletion strains, locus YOR316C, strain cot1, stronger effect = lower value 0.975 | S. cerevisiae deletion strains, locus YPL051W, strain arl3, stronger effect = lower value 1.02 | S. cerevisiae deletion strains, locus YPL055C, strain LGE1, stronger effect = lower value 1 | S. cerevisiae deletion strains, locus YPL078C, strain atp4, stronger effect = lower value 1.03 | S. cerevisiae deletion strains, locus YPL106C, strain sse1, stronger effect = lower value 1.06 | S. cerevisiae deletion strains, locus YPL240C, strain hsp82, stronger effect = lower value 1.02 | S. cerevisiae deletion strains, locus YPL241C, strain CIN2, stronger effect = lower value 0.994 | S. cerevisiae deletion strains, locus YPL256C, strain CLN2, stronger effect = lower value 0.982 | S. cerevisiae deletion strains, locus YPR119W, strain clb2, stronger effect = lower value 0.972 | S. cerevisiae deletion strains, locus YPR141C, strain kar3, stronger effect = lower value 0.979 | S. cerevisiae deletion strains, locus YPR163C, strain tif3, stronger effect = lower value 0.966 | S. cerevisiae deletion strains, locus YPR167C, strain met16, stronger effect = lower value 0.976 | S. cerevisiae deletion strains, strain wtn01, stronger effect = lower value 0.963 | S. cerevisiae strains, strain wild type, stronger effect = lower value 0.994
